Several values for one entry are separate records, joined by “and”; a condition that tells them apart may be missing. Equal entries are not always repeated. Screen size: about 5,500 compounds; about 2,000 (36%) were called active. Another 18% or so got no clear call; they are omitted. No stated cut-off is given here; in the data, active means normalized growth mostly below about 0.91 (no sharp cut-off); inconclusive means no clear call, values can overlap the other calls; inactive means mostly above about 0.92. Some of the results follow.
Test: chemical genetic growth profiling, strain panel (AID 1159580);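 further: tested at 20 µM; growth read once vehicle control cultures reached saturation at 30 °C; 1 = growth at the plate median or of vehicle wells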
Conditions: S. cerevisiae deletion strains, growth OD
[1] = locus YAL013W, strain DEP1, stronger effect = lower value
[2] = locus YAL040C, strain CLN3, stronger effect = lower value
[3] = locus YCL061C, strain MRC1 (second series), stronger effect = lower value
[4] = locus YDR363W, strain ESC2, stronger effect = lower value
[5] = locus YER002W, strain NOP16, stronger effect = lower value
[6] = locus YNL128W, strain TEP1, stronger effect = lower value
[7] = locus YNL153C, strain GIM3, stronger effect = lower value
[8] = locus YNL175C, strain NOP13, stronger effect = lower value
[9] = locus YNL197C, strain WHI3, stronger effect = lower value
[10] = locus YNL224C, strain SQS1, stronger effect = lower value
[11] = locus YOR083W, strain WHI5 (second series), stronger effect = lower value
[12] = locus YMR307W, strain GAS1, stronger effect = lower value
[13] = locus YDR150W, strain NUM1, stronger effect = lower value
[14] = locus YJR075W, strain HOC1, stronger effect = lower value

Measured: normalized growth

CCC(CO)NC(=O)C1C=C2c3cccc4[nH]cc(c34)CC2N(C)C1 (stereo unspecified)
inactive: [1] 0.986 | [2] 0.999 | [3] 1 | [4] 0.991 | [5] 0.99 | locus YGR078C, strain PAC10, stronger effect = lower value 0.977 | [6] 0.997 | [7] 1.02 | [8] 0.996 | [9] 0.978 | [10] 0.995 | [11] 0.996

O=C1CCC(c2ccc(-n3ccnc3)cc2)=NN1
inactive: [1] 0.984 | [2] 0.943 | [3] 1 | [4] 1 | [5] 1.01 | locus YMR263W, strain SAP30, stronger effect = lower value 1 | [12] 1.05 | [8] 0.987 | [9] 0.979 | [10] 0.994 | [11] 0.994

N[C@@H](COP(=O)(O)O)C(=O)O
inactive: [2] 0.991 | [3] 0.989 | [13] 1.01 | [4] 1.01 | [5] 1 | [14] 0.984 | [8] 1.01 | [9] 0.984 | [10] 0.992 | locus YNL322C, strain KRE1, stronger effect = lower value 1.01 | [11] 1.01 | locus YPL055C, strain LGE1, stronger effect = lower value 1.01 | locus YPL241C, strain CIN2, stronger effect = lower value 0.997

Cc1[nH]ccc2c1[nH]c1cc(=O)ccc12
inactive: [1] 1.02 | locus YAL021C, strain ccr4, stronger effect = lower value 0.989 | locus YAL026C, strain drs2, stronger effect = lower value 1.01 | locus YAL030W, strain snc1, stronger effect = lower value 0.995 | locus YBL061C, strain skt5, stronger effect = lower value 0.993 | locus YBR009C, strain hhf1, stronger effect = lower value 1.01 | locus YBR021W, strain FUR4, stronger effect = lower value 1.03 | locus YBR023C, strain chs3, stronger effect = lower value 1 | locus YBR171W, strain sec66, stronger effect = lower value 0.999 | locus YBR229C, strain ROT2, stronger effect = lower value 1.01 | locus YBR231C, strain swc5, stronger effect = lower value 0.975 | locus YBR279W, strain paf1, stronger effect = lower value 1.01 | locus YCL011C, strain gbp2, stronger effect = lower value 1 | locus YCL016C, strain dcc1, stronger effect = lower value 1 | locus YCL029C, strain bik1, stronger effect = lower value 0.986 | locus YCL061C, strain MRC1, stronger effect = lower value 1 | locus YCL069W, strain vba3, stronger effect = lower value 0.995 | locus YCR088W, strain abp1, stronger effect = lower value 0.998 | locus YDL005C, strain med2, stronger effect = lower value 0.996 | locus YDL035C, strain GPR1, stronger effect = lower value 1.03 | locus YDL040C, strain nat1, stronger effect = lower value 0.993 | locus YDL074C, strain BRE1, stronger effect = lower value 1.04 | locus YDL101C, strain DUN1, stronger effect = lower value 1.01 | locus YDL185W, strain tfp1, stronger effect = lower value 0.996 | locus YDL192W, strain arf1, stronger effect = lower value 0.991 | locus YDR001C, strain nth1, stronger effect = lower value 1.01 | locus YDR069C, strain doa4, stronger effect = lower value 1.01 | locus YDR101C, strain arx1, stronger effect = lower value 0.985 | locus YDR137W, strain rgp1, stronger effect = lower value 1 | [13] 1 | locus YDR159W, strain sac3, stronger effect = lower value 0.978 | locus YDR162C, strain NBP2, stronger effect = lower value 1.03 | locus YDR195W, strain ref2 0.996 | locus YDR297W, strain sur2, stronger effect = lower value 1 | locus YDR318W, strain mcm21, stronger effect = lower value 0.993 | locus YDR334W, strain swr1, stronger effect = lower value 1 | locus YDR335W, strain msn5, stronger effect = lower value 0.995 | locus YDR388W, stronger effect = lower value 0.988 | locus YDR392W, strain spt3, stronger effect = lower value 0.96 | locus YDR502C, strain sam2, stronger effect = lower value 0.992 | locus YEL003W, strain gim4, stronger effect = lower value 0.997 | locus YEL037C, strain rad23, stronger effect = lower value 0.993 | locus YEL061C, strain CIN8 (second series), stronger effect = lower value 0.989 | locus YEL061C, strain CIN8, stronger effect = lower value 1.01 | locus YER015W, strain faa2, stronger effect = lower value 1 | locus YER016W, strain bim1, stronger effect = lower value 0.997 | locus YER110C, stronger effect = lower value 0.98 | locus YER111C, strain swi4, stronger effect = lower value 0.989 | locus YER155C, strain BEM2 (second series), stronger effect = lower value 0.973 | locus YER155C, strain BEM2, stronger effect = lower value 1.02 | locus YER167W, strain BCK2, stronger effect = lower value 1.03 | locus YFR010W, strain ubp6, stronger effect = lower value 0.995 | locus YGL078C, strain dbp3, stronger effect = lower value 0.992 | locus YGL086W, strain mad1, stronger effect = lower value 1.01 | locus YGL167C, strain pmr1, stronger effect = lower value 0.993 | locus YGL173C, strain kem1, stronger effect = lower value 1 | locus YGL227W, strain vid30, stronger effect = lower value 0.995 | locus YGL240W, strain doc1, stronger effect = lower value 0.995 | locus YGL248W, strain PDE1, stronger effect = lower value 1.02 | locus YGL253W, strain hxk2, stronger effect = lower value 1 | locus YGR135W, strain pre9, stronger effect = lower value 0.999 | locus YGR252W, strain gcn5, stronger effect = lower value 1.01 | locus YHR013C, strain ard1, stronger effect = lower value 1 | locus YHR027C, strain rpn1, stronger effect = lower value 1 | locus YHR030C, strain SLT2, stronger effect = lower value 1.01 and 0.992 | locus YHR079C, strain IRE1 (second series), stronger effect = lower value 0.991 | locus YHR079C, strain IRE1, stronger effect = lower value 0.989 | locus YHR094C, strain hxt1, stronger effect = lower value 0.986 | locus YHR129C, strain ARP1, stronger effect = lower value 1.03 | locus YHR142W, strain chs7, stronger effect = lower value 1 | locus YHR200W, strain rpn10, stronger effect = lower value 0.993 | locus YIL066C, strain RNR3, stronger effect = lower value 1.04 | locus YIL073C, strain SPO22, stronger effect = lower value 1.02 | locus YIL125W, strain kgd1, stronger effect = lower value 0.993 | locus YIR030C, strain dcg1, stronger effect = lower value 0.991 | locus YJL092W, strain hpr5, stronger effect = lower value 0.999 | locus YJL095W, strain BCK1 (second series), stronger effect = lower value 0.995 | locus YJL095W, strain BCK1, stronger effect = lower value 1.01 and 1.02 | locus YJL115W, strain asf1, stronger effect = lower value 0.994 | locus YJL129C, strain trk1, stronger effect = lower value 1 | locus YJL134W, strain LCB3, stronger effect = lower value 1 | locus YJL154C, strain vps35, stronger effect = lower value 0.997 | locus YJL164C, strain tpk1, stronger effect = lower value 0.996 | locus YJL166W, strain qcr8, stronger effect = lower value 0.995 | locus YJL168C, strain set2, stronger effect = lower value 0.986 | locus YJL187C, strain SWE1 (second series), stronger effect = lower value 1.02 | locus YJL187C, strain SWE1, stronger effect = lower value 0.996 | locus YJR043C, strain POL32, stronger effect = lower value 1.04 | locus YJR066W, strain TOR1, stronger effect = lower value 0.947 | [14] 1.02 | locus YKL009W, strain mrt4, stronger effect = lower value 0.995 | locus YKL068W, stronger effect = lower value 0.997 | locus YKL085W, strain MDH1 (second series), stronger effect = lower value 1.01 | locus YKL085W, strain MDH1, stronger effect = lower value 1.01 | locus YKL160W, strain elf1, stronger effect = lower value 1 | locus YKL190W, strain CNB1, stronger effect = lower value 0.987 | locus YKR001C, strain vps1, stronger effect = lower value 0.987 | locus YKR026C, strain gcn3, stronger effect = lower value 1 | locus YKR091W, strain srl3, stronger effect = lower value 0.992 | locus YLL001W, strain dnm1, stronger effect = lower value 0.994 | locus YLL026W, stronger effect = lower value 1 | locus YLL041C, strain sdh2, stronger effect = lower value 0.999 | locus YLR027C, strain aat2, stronger effect = lower value 0.998 | locus YLR039C, strain RIC1, stronger effect = lower value 1.06 | locus YLR058C, strain SHM2, stronger effect = lower value 1.01 | locus YLR102C, strain apc9, stronger effect = lower value 0.993 | locus YLR113W, strain HOG1, stronger effect = lower value 1.02 | locus YLR221C, strain rsa3, stronger effect = lower value 1.01 | locus YLR258W, strain gsy2, stronger effect = lower value 0.995 | locus YLR262C, strain YPT6 (second series), stronger effect = lower value 0.998 | locus YLR262C, strain YPT6, stronger effect = lower value 1.09 | locus YLR268W, strain sec22, stronger effect = lower value 0.984 | locus YLR320W, strain mms22, stronger effect = lower value 0.999 | locus YLR330W, strain CHS5, stronger effect = lower value 1 | locus YLR342W, strain FKS1 (second series), stronger effect = lower value 1.03 | locus YLR342W, strain FKS1, stronger effect = lower value 0.994 | locus YLR357W, strain rsc2, stronger effect = lower value 0.99 | locus YLR370C, strain arc18, stronger effect = lower value 1 | locus YLR371W, strain rom2, stronger effect = lower value 0.983 | locus YLR384C, strain iki3, stronger effect = lower value 0.999 | locus YLR418C, strain cdc73, stronger effect = lower value 0.997 | locus YML016C, strain PPZ1, stronger effect = lower value 1.01 | locus YML032C, strain rad52, stronger effect = lower value 0.999 | locus YML120C, strain ndi1, stronger effect = lower value 0.992 | locus YML124C, strain tub3, stronger effect = lower value 1 | locus YMR058W, strain fet3, stronger effect = lower value 1 | locus YMR078C, strain ctf18, stronger effect = lower value 0.985 | locus YMR125W, strain sto1, stronger effect = lower value 0.986 | locus YMR129W, stronger effect = lower value 0.995 | locus YMR205C, strain PFK2, stronger effect = lower value 0.983 | locus YMR223W, strain ubp8, stronger effect = lower value 1.01 | locus YMR231W, strain pep5, stronger effect = lower value 0.999 | [12] 1.09 | locus YNL067W, strain RPL9B, stronger effect = lower value 1 | locus YNL071W, strain lat1, stronger effect = lower value 1 | [6] 1.02 | [7] 1 | locus YNL183C, strain NPR1, stronger effect = lower value 0.97 | locus YNL209W, strain ssb2, stronger effect = lower value 1 | locus YNL233W, strain BNI4, stronger effect = lower value 1.01 | locus YNL248C, strain rpa49, stronger effect = lower value 0.995 | locus YNL250W, strain rad50, stronger effect = lower value 1.01 | locus YNL271C, strain bni1, stronger effect = lower value 0.988 | locus YNL298W, strain CLA4, stronger effect = lower value 1.02 | locus YNL307C, strain MCK1, stronger effect = lower value 0.988 | locus YNL322C, strain KRE1 (second series), stronger effect = lower value 0.997 | locus YNR049C, strain mso1, stronger effect = lower value 1 | locus YNR052C, strain pop2, stronger effect = lower value 1 | locus YOL012C, strain htz1 0.948 | locus YOL147C, strain pex11, stronger effect = lower value 0.986 | locus YOR001W, strain rrp6, stronger effect = lower value 0.999 | locus YOR061W, strain CKA2, stronger effect = lower value 1.01 | locus YOR069W, strain VPS5, stronger effect = lower value 1.01 | locus YOR070C, strain gyp1, stronger effect = lower value 0.998 | locus YOR080W, strain dia2, stronger effect = lower value 0.996 | locus YOR083W, strain WHI5, stronger effect = lower value 0.993 | locus YOR106W, strain vam3, stronger effect = lower value 1 | locus YOR136W, strain idh2, stronger effect = lower value 0.991 | locus YOR144C, strain elg1, stronger effect = lower value 0.983 | locus YOR184W, strain ser1, stronger effect = lower value 1 | locus YOR231W, strain MKK1, stronger effect = lower value 1.01 | locus YOR265W, strain rbl2, stronger effect = lower value 0.996 | locus YOR270C, strain vph1, stronger effect = lower value 1.01 | locus YOR290C, strain snf2, stronger effect = lower value 0.989 | locus YOR316C, strain cot1, stronger effect = lower value 0.991 | locus YPL051W, strain arl3, stronger effect = lower value 1 | locus YPL078C, strain atp4, stronger effect = lower value 1.01 | locus YPL106C, strain sse1, stronger effect = lower value 0.987 | locus YPL240C, strain hsp82, stronger effect = lower value 0.99 | locus YPL256C, strain CLN2, stronger effect = lower value 1.03 | locus YPR119W, strain clb2, stronger effect = lower value 0.987 | locus YPR141C, strain kar3, stronger effect = lower value 0.994 | locus YPR163C, strain tif3, stronger effect = lower value 0.986 | locus YPR167C, strain met16, stronger effect = lower value 0.996 | strain wtn01, stronger effect = lower value 0.984
